RecA intein inh: blocks M. tuberculosis RecA intein splicing. P9WHJ3. cell-free RecA intein splicing, fluorescence. inhibition, % (no concentration beside the values). hit rate 0.75% among 290,000. AID 2221; in the data active means inhibition above about 30%;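 further: 0% = vehicle wells and 100% = reference inhibitor control wells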
Mtb UGM inh: inhibitors of M. tuberculosis UDP-galactopyranose mutase | inhibition, % at 10 µM | hit rate 0.06% among 320,000 | AID 504406 | purified UGM, fluorescence polarization probe displacement | P9WIQ1; in the data active means inhibition above about 10%, passing the limit was not always enough
Rv3671c inh: Rv3671c (M. tuberculosis) protease inhibition; P9WHR9; inhibition, % at 5.96 µM; hit rate 0.048% among 320,000; in the data active means inhibition above about 38%;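 further: extracellular domain of Rv3671c used as enzyme; 0% = enzyme with DMSO and 100% = no enzyme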
Target sequence (P9WHR9 whole entry, looked up, the tested form may be a part): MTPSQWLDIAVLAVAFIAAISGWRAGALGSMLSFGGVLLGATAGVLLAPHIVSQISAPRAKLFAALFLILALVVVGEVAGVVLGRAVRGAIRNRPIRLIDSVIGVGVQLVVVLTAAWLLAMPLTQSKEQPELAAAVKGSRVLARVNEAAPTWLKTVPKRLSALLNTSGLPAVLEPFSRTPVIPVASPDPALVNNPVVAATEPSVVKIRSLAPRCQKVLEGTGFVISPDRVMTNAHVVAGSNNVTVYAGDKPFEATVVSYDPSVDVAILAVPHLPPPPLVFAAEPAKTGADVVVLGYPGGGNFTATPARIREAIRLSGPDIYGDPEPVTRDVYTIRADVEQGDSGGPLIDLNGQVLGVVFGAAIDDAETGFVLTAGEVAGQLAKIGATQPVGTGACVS
GDH-TPI counter-1: counter-screen for M. tuberculosis FBA inhibitors: GDH-TPI coupled enzymes | GDH-TPI coupled enzyme counterscreen, NADH absorbance | inhibition, % at 4.8 µM | hit rate 1.2% among 360,000; in the data active means inhibition above about 30%;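 further: 0% = DMSO wells and 100% = wells lacking the enzyme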
Vc quorum ag: quorum light induction in luxS cqsA deficient V. cholerae. activation, % at 18.7 µM. hit rate 0.16% among 350,000. V. cholerae BH1578 lux reporter, luminescence, 6 h; in the data active means activation mostly above about 9.7%, no sharp cut-off
Mtb FBA inh: Mtb fructose-bisphosphate aldolase inhibition | AID 588726 | inhibition, % at 1 µM | hit rate 2.3% among 360,000 | purified M. tuberculosis FBA, fluorescence read-out | P9WQA3;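 further: 0% = vehicle and 100% = reference inhibitor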
Mtb FBA inh conf: confirmation of M. tuberculosis fructose-bisphosphate aldolase inhibitors; inhibition, % at 1 µM; AID 651616; purified M. tuberculosis FBA, fluorescence read-out; hit rate 78% among 5,600; shares compounds with Mtb FBA inh;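 further: 0% = vehicle wells and 100% = reference inhibitor wells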
GDH-TPI counter-2: inhibits GDH-TPI coupling enzymes, flagging Mtb FBA hits. shares compounds with Mtb FBA inh. GDH-TPI coupled enzyme counterscreen, fluorescence. inhibition, % at 1 µM. hit rate 81% among 5,600; in the data active means inhibition above about 10%
An asterisk follows results filed as active; i = inactive; ? = inconclusive; · = no result given; + = active, no number. An excerpt weighted towards active compounds, which were near 4.1% of everything screened. Unless noted, no stated cut-off is given here; in the data, active means inhibition above about 27%; inactive means the rest.

SMILES	RecA intein inh	Mtb UGM inh	Rv3671c inh	GDH-TPI counter-1	Vc quorum ag	Mtb FBA inh	Mtb FBA inh conf	GDH-TPI counter-2
CCN(Cc1ccccc1)S(=O)(=O)c1cc2[nH]c(=O)c(=O)[nH]c2cc1C	1	-1	-5	20	0	28*	155*	111*
O=C1/C(=C/c2ccccc2)Oc2cc(OC(=O)N3CCOCC3)ccc21	-1	1	-1	31	0	2	·	·
NS(=O)(=O)c1ccc(CCNC(=O)c2cc(-c3cccs3)nc3ccccc23)cc1	1	·	·	10	1	99*	+	+
CN1CCN(c2cc(-c3cccc(C(=O)O)c3)nc3ccnn23)CC1	·	·	·	18	-1	30*	55*	46*
Cc1cc(N2CCOCC2)nc2ccc(NC(=S)NC(C)C)cc12	-12	6	-1	8	-1	37*	108*	96*
Cc1cc2c(ncn2C)c(NS(=O)(=O)c2ccccc2Cl)c1C	0	-1	-12	-1	-2	3	·	·
COc1ccc(-c2cc(=O)oc3c(C)c(O)ccc23)cc1	-5	-3	-16	15	-15	24	·	·
Cc1ccc2nc(-c3ccc(NC(=O)COC(=O)c4cncc(Br)c4)cc3)sc2c1	1	·	·	14	0	40*	33*	26*
COc1ccc(-c2cc(C(F)(F)F)n3nc(C(=O)NCCCn4ccnc4)cc3n2)cc1	-29	1	1	7	1	48*	1	-1
CCCCn1c(NC(=O)c2ccc(Br)o2)c(C(=O)OCC)c2nc3ccccc3nc21	-25	-2	-256	11	i	58*	+	179*
CC(C)c1cc(=O)oc2c3c4c(cc12)CCCN4CCC3	-66	1	-3	3	8	39*	98*	86*
Cc1cc(=O)oc2c3c4c(cc12)OCCN4CCC3	i	3	-1	6	-3	76*	66*	66*
O=C(CNc1cccc2ccccc12)c1ccc([N+](=O)[O-])cc1	6	-1	3	1	i	28*	56*	36*
CCCCC1OC23CCCCC2C(C#N)(C#N)C1(C#N)C(=N)O3 (stereo unspecified)	-139	6	4	-15	0	45*	64*	51*
C=CCOC(=O)COc1ccc2c(C)c(C)c(=O)oc2c1C	1	0	-3	11	0	58*	32*	34*
CCc1nnc2c(N(C)S(=O)(=O)c3ccc(C)cc3)nc3ccccc3n12	0	1	-11	-10	i	2	·	·
Cc1cc(=O)oc2c(C)c(OCC(=O)N(C)C)ccc12	·	1	6	20	-1	37*	46*	40*
COc1ccc2oc(-c3ccncc3)cc(=O)c2c1	·	·	·	5	i	30*	+	+
c1ccc(-c2oc3ncnc(NCCCN4CCOCC4)c3c2-c2ccccc2)cc1	2	0	-11	22	-13	48*	-3	-1
Fc1ccc(C2CC(c3cccs3)=NN2c2ccccc2)cc1 (stereo unspecified)	-102	·	·	2	-1	107*	33*	22*
COc1cccc(NC(=O)CCC(=O)Nc2ccc3nc(N4CCOCC4)cc(C)c3c2)c1	1	0	1	-5	0	66*	125*	95*
O=C1c2ccccc2NC(c2ccc(-c3cccs3)o2)N1O (stereo unspecified)	·	3	-7	15	i	97*	79*	73*
COc1ccc(/C=C/C(=O)N2CCN(C)CC2)cc1OC	-2	-2	5	20	1	2	·	·
CCOC(=O)CNC(=O)CSc1ncnc2c1nnn2-c1ccc(F)cc1	2	-1	-1	11	-1	-1	·	·
CC(C)CCNC(=O)c1nn(Cc2ccccc2)c(=O)c2ccccc12	·	3	-8	-5	0	-2	·	·
SMILES	RecA intein inh	Mtb UGM inh	Rv3671c inh	GDH-TPI counter-1	Vc quorum ag	Mtb FBA inh	Mtb FBA inh conf	GDH-TPI counter-2
COC(=O)c1ccc(NC(=S)NC2CC3CCC2C3)cc1 (stereo unspecified)	3	-2	-6	-5	3	37*	86*	64*
O=C(NCCc1ccccn1)c1ccc2nc(Cc3ccccc3F)oc2c1	-1	-1	-12	3	-1	0	·	·
Cc1cc(=O)oc2c(O)c(O)ccc12	·	·	·	4	i	2	·	·
CCCCNc1c(-c2ccc(OC)c(SC3CCCCC3)c2)nc2cnccn12	-132	-1	13	11	i	26	·	·
CC/C(=N/NC(=O)c1ccccc1)c1ccc(OCCN2CCOCC2)cc1	1	-2	1	3	-1	31*	91*	57*
Cc1ccc(NC(=O)COc2ccccc2)c(NC(=O)c2ccco2)c1	0	0	-5	4	i	1	·	·
COc1cccc(C2=NN(C(=O)C3CC3)C(O)(C(F)(F)F)C2)c1 (stereo unspecified)	·	·	·	7	i	4	·	·
O=C(NCC1CCCO1)c1ccc2c(c1)N(Cc1ccccc1)C(=O)CS2=O (stereo unspecified)	1	1	-5	2	i	0	·	·
CCN1C(=O)/C(=C2\SC(=S)N(NC(=O)c3cccnc3)C2=O)c2ccccc21	1	1	3	11	1	-3	·	·
Cc1cc(C=O)c(C)n1-c1ccc(N2CCOCC2)cc1	0	0	-4	-5	0	54*	+	+
CCN(CC)C(=O)COc1cc(C)cc2oc(=O)c3c(c12)CCCC3	2	4	·	13	i	81*	61*	43*
N#Cc1nc(COc2ccccc2F)oc1NCc1ccc(F)cc1	0	-1	1	0	0	-2	·	·
CC1CCCN(Cc2c(O)ccc3c(=O)c(-c4nc5ccccc5s4)c(N)oc23)C1 (stereo unspecified)	0	0	-7	39*	i	33*	136*	84*
Cc1cc(N2CCOCC2)nc2ccc(NC(=O)CCC(=O)N3CCC4(CC3)OCCO4)cc12	-1	-2	3	11	0	58*	+	+
O=C(NCCCN1CCOCC1)c1ccc2c(c1)N(Cc1ccccc1)C(=O)c1ccccc1S2	1	-4	-2	9	i	-1	·	·
Cc1ccccc1N(CC(=O)NC1CCCCC1)C(=O)CCC(=O)Nc1nccs1	-3	1	-5	-3	0	0	·	·
CCC(=O)NC(c1cccs1)c1cc(Cl)c2ccccc2c1O (stereo unspecified)	·	5	-9	-4	11	39*	116*	80*
O=C1OC[C@@H]2CCCN2C(=O)[C@@H](CC(=O)N(CCO)Cc2ccccc2)C/C=C\C[C@H]1Cc1ccc(F)cc1	·	1	6	5	-1	0	·	·
Cc1cc(C(=O)COC(=O)c2nccnc2N)c(C)n1C	0	?	14	8	0	62*	2	6
Cc1ccc(NCCc2ccc(C)nc2)cc1	-1	1	4	6	i	-1	·	·
Cc1c(C(=O)OCC(=O)NC(C)c2ccccc2)oc2ccccc12 (stereo unspecified)	0	-1	-6	6	i	2	·	·
CC1(C)CC(N=c2cc(-c3ccccc3)oc3ccc(Cl)cc23)CC(C)(C)N1	0	·	·	15	0	1	·	·

Screening results: PubChem, several laboratories
